Data on nine compounds can be found in PubChem BioAssay (NCATS).

Several values for one entry are separate records, joined by “and”; a condition that tells them apart may be missing. Identical values can stand only once. Inconclusive results are not listed. Activity calls are given as the source filed them. Unless noted, calls come from the whole dose curve; as a rule, active = well fitted curve in the direction sought with a large enough effect; inconclusive = small, poorly fitted or top-dose-only effect, or another doubt; inactive = no such curve, though single readings can be large; an effect the other way counts as inactive or inconclusive.

Experiment [1] can be described thus: Cell Viability - LYMP2-023 (AID 975).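 Note: cellular ATP measured by luciferase luminescence as viability proxy; plate controls were DMSO only for no effect and 92 µM tetraoctylammonium bromide control for full effect; nearly all actives have a fitted effect of over 55% in size.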 The procedure, abridged:
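In this qHTS, ATP-based luciferase luminescence (CellTiter-Glo) is quantified in human lymphoblastoid cells after 24 hr compound treatment at 37 C; tetraoctylammonium bromide serves as positive control. Concentration-response curves are Hill-fitted to give AC50.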

The nature of experiment [2]: Cell Viability - LYMP2-025 (AID 976).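 Note: plate controls were DMSO only for no effect and tetraoctylammonium bromide control for full effect.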 The procedure, abridged:
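Luminescent ATP readout after 24 hr treatment of a human lymphoblastoid line (LYMP2-025, 2500 cells/well, 37 C). Reagent developed 30 min at room temperature; AC50 fitted with the Hill equation.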

Experiment [3] is described as follows: Cell Viability - LYMP2-002 (AID 977).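 Note: compound exposure lasted 24 h at 37 °C; plate controls were DMSO only for no effect and 92 µM tetraoctylammonium bromide for full effect.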 The procedure, abridged: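 Human lymphoblastoid cells, 2500/well, complete medium; 5 h 37 C settle; compound 24 h 37 C; CellTiter-Glo, 30 min RT; luminescence. Decrease in ATP = cytotoxicity; AC50 via Hill equation.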
Experiment [4] in a line: Cell Viability - LYMP2-006 (AID 978). Note: % is set by controls: 0 for no effect and ±100 for the full control effect; nearly all actives have a fitted effect of over 60% in size. The procedure, abridged: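 Human lymphoblastoid cells, 2500 per well, were preincubated 5 hr at 37 C, then exposed to compounds for 24 hr at 37 C in complete medium. Viability was read as intracellular ATP by CellTiter-Glo luminescence; AC50 from Hill-equation fits of qHTS concentration-response data.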
The nature of experiment [5]: Cell Viability - LYMP2-007 (AID 979).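 Note: cells exposed to compound for 24 h before reading; nearly all actives have a fitted effect of over 60% in size.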 Note: potency is the fitted concentration of half-maximal effect. A digest of the protocol: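 Measured via luciferase-based ATP quantitation: lymphoblastoid cells, 24 hr compound exposure at 37 C, AC50 from Hill fits.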
Experiment [6] is described as follows: Cell Viability - LYMP2-008 (AID 980). Note: % is set by controls: 0 for no effect and ±100 for the full control effect; nearly all actives have a fitted effect of over 60% in size. A digest of the protocol: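 Measured: ATP-dependent luminescence, proportional to viable cell number, in human lymphoblastoid cells treated 24 hr with compound in complete culture medium. Values are AC50s from Hill-equation modelling of qHTS titrations.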
Experiment [7] in a line: Cell Viability - LYMP2-010 (AID 981). Note: nearly all actives have a fitted effect of over 55% in size. Note: potency is the fitted concentration of half-maximal effect. The procedure, abridged: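 This 24 hr viability screen uses LYMP2-010 lymphoblastoid cells, quantifies ATP via luciferase luminescence, and derives AC50 from Hill fits of qHTS concentration-response data.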
The nature of experiment [8]: Cell Viability - LYMP2-012 (AID 982).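 Note: cellular ATP by luciferase luminescence where a drop means cytotoxicity; cells exposed to compound for one day before reading; nearly all actives have a fitted effect of over 55% in size.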 Note: potency is the fitted concentration of half-maximal effect.
Experiment [9] in a line: Cell Viability - LYMP2-016 (AID 984). Note: % is set by controls: 0 for no effect and ±100 for the full control effect; nearly all actives have a fitted effect of over 55% in size. The procedure, abridged:
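Human lymphoblastoid cells (LYMP2-016), 2500/well in complete medium, preincubated 5 hr at 37 C, then compound-treated 24 hr at 37 C. Intracellular ATP read by CellTiter-Glo luminescence after 30 min at room temperature; AC50 from Hill-equation concentration-response fits.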

Experiment [10] can be described thus: Cell Viability - LYMP2-018 (AID 985).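 Note: plate controls were DMSO only for no effect and tetraoctylammonium bromide at 92 µM for full effect; nearly all actives have a fitted effect of over 50% in size.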 A digest of the protocol: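 In this qHTS viability assay, cells are treated for 24 hr and cellular ATP is quantified by luciferase-based luminescence, with tetraoctylammonium bromide as positive control.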
Experiment [11] in a line: Cell Viability - LYMP2-020 (AID 986). A digest of the protocol:
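Cells at 2500 per well receive a 24 hr compound exposure at 37 C. Viability is measured as ATP-dependent luciferase luminescence, with AC50 modeled from qHTS concentration-response curves.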

A short description of experiment [12]: Cell Viability - LYMP2-024 (AID 988). Note: nearly all actives have a fitted effect of over 60% in size. Note: potency is the fitted concentration of half-maximal effect. The procedure, abridged: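 Cells at 2500 per well received compound for 24 hr after a 5 hr settling period. Viability was scored by CellTiter-Glo luminescence, with AC50 from Hill fits.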
Experiment [13] can be described thus: Cell Viability - LYMP2-026 (AID 989). Note: % is set by controls: 0 for no effect and ±100 for the full control effect; nearly all actives have a fitted effect of over 50% in size. A digest of the protocol:
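Acute toxicity screen in complete culture medium, with 24 hr compound exposure at 37 C. Viability read as cellular ATP via luciferase reaction, with tetraoctylammonium bromide (6.4pM to 92 uM) as positive control.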

Experiment [14] can be described thus: Cell Viability - LYMP1-002 - Assay at 24 hr (AID 993). Note: % is set by controls: 0 for no effect and ±100 for the full control effect. A digest of the protocol: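 Viability was judged from intracellular ATP using a luciferase read-out, following a 24-hour compound incubation at 37 C of lymphoblastoid cells seeded at 2500 per well. Concentration-response data were fitted to the Hill equation for AC50.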
The nature of experiment [15]: Cell Viability - LYMP1-002 - Assay at 40 hr (AID 994). A digest of the protocol: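 Concentration-dependent ATP loss after 40 hr treatment at 37 C defined toxicity; AC50 values were obtained by fitting the standard Hill equation.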
Experiment [16] is described as follows: Validation of Assay for Modulators of Lamin A Splicing (AID 1459; active = well fitted curve in the direction sought with a large enough effect in the signal ratio; the % refers to the signal ratio;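 note: cells exposed to compound for two days before reading; 0% is about no effect; ratio rise marks activators and ratio drop marks inhibitors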). The procedure, abridged:
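S3 HeLa cells stably expressing a lamin A-EGFP splicing minigene and DsRed2 were seeded at 600 cells/well in Opti-MEM with 2% FBS, pin-dosed, and incubated 48 hrs at 37 °C, 5% CO2. Laser-scanning cytometry (488 nm) gave GFP/RFP total intensity ratio.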

A short description of experiment [17]: qHTS Assay for Lipid Storage Modulators (AID 1519; calls by dose curve; for activity change, negative = inhibition: % is set by controls: 0 for no effect and ±100 for the full control effect). The following applies: Drosophila S3 cells, BODIPY lipid droplet/cell ratio, laser cytometry, cells loaded with oleic acid. A digest of the protocol: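 Cells seeded at 5,000 per well were treated with compounds over a concentration series and loaded with oleic acid (400 uM, as added). Lipid droplet fluorescence (488 nm excitation, 500-530 nm channel) was read by laser-scanning cytometry and normalized to 20 uM Triacsin C.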

Experiment [18] addresses Alpha-galactosidase A (Homo sapiens) (UniProt P06280). The experiment can be described thus: Counterscreen for Glucocerebrosidase Inhibitors: qHTS Assay for Human alpha-Galactosidase at pH 4.5 (AID 992). Note: 0% is about no effect. A digest of the protocol:
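Each compound is preincubated briefly with 2 nM enzyme before substrate addition (80 uM); plates then sit 20 min at ambient temperature, are quenched with 1M NaOH/1M glycine, and read fluorometrically.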

In experiment [19] the target is alpha-glucosidase (Oryza sativa, rice) (UniProt Q653V4). The experiment is described as follows: Counterscreen for Glucocerebrosidase Inhibitors: qHTS Assay for Rice alpha-Glucosidase at pH 5.0 (AID 997).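 Note: 0% = full activity with enzyme and -100% = basal without enzyme.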 The procedure, abridged:
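Endpoint fluorogenic assay at pH 5.0: compounds (0.7 nM to 77 uM) titrated against 4 nM rice enzyme and 400 uM 4-MU-alpha-glucoside for 20 min at room temperature; NaOH/glycine stop, read ex 365/em 440 nm, Hill-fitted AC50.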
(The purpose of a counterscreen is to sort out artefacts and off-target activity.)

Experiment [20] deals with Alpha-galactosidase (Coffea arabica) (UniProt Q42656). The experiment is described as follows: Counterscreen for Glucocerebrosidase Inhibitors: qHTS Assay for Coffee Bean alpha-Galactosidase at pH 5.9 (AID 998).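 Note: plate controls were uninhibited enzyme for no effect and no-enzyme basal signal for full effect.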 A digest of the protocol: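 Enzyme 2 nM + cpd (0.7 nM–77 uM titration) + 4-MU-alpha-Gal 80 uM, pH 5.9 citrate/Tween-20, RT 20 min, NaOH/glycine stop pH 10, fluor 365/440. Normalized to no-enzyme and full-activity controls; Hill-fit AC50.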

Where [21] appears, read: measured here: cell count channel max response.
Setting [22] is: measured here: lipid channel max response.

Alpha-galactosidase A (Homo sapiens), sequence (P06280 whole entry, looked up): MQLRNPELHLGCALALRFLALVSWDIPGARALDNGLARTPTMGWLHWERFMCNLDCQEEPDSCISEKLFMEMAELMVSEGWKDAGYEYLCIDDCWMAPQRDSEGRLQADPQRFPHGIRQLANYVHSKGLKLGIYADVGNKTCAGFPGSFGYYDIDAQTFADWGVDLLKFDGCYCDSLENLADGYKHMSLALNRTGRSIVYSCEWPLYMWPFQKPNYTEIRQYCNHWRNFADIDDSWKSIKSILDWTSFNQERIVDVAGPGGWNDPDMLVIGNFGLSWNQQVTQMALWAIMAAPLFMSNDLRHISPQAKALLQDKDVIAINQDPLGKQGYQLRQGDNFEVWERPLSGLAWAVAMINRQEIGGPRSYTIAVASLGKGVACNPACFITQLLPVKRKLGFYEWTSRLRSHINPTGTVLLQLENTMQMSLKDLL
Alpha-galactosidase (Coffea arabica), sequence (Q42656 whole entry, looked up): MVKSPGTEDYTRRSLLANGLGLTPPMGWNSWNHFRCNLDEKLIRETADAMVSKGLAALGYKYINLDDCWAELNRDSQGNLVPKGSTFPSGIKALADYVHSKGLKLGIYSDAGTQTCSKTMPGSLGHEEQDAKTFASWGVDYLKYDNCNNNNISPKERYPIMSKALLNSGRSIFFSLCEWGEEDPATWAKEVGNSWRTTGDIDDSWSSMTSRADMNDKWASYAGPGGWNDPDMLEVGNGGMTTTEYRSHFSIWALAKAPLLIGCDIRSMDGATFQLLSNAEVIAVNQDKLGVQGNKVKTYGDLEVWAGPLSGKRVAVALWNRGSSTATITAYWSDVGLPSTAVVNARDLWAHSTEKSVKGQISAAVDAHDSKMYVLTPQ

`COc1ccc2c(c1OC)C(=O)OC2C1c2cc3c(cc2CCN1C)OCO3` (stereo not drawn): the Potency result in experiment [1], in experiment [2], in experiment [3], in experiment [4], in experiment [5] and in experiment [6] was “inactive” throughout. The Potency entry in experiment [7], in [8], in experiment [9], in experiment [10], in experiment [11] and in [12] was “inactive” in each case. Also, the Potency entry in experiment [13], in experiment [14] and in experiment [15] was “inactive” in each case. Also, the compound was classed as inactive in experiment [16]. In addition, in experiment [17] (at 57.5 µM (top of the series)), the activity change, negative = inhibition is 1.56% (inactive). Further, the max response in experiment [17] (setting [21]) stood at 61%; in experiment [17] (setting [22]) it was 66.1%.
For the compound `NNC(=O)c1ccc(O)cc1`, the outcome in [18], in experiment [19], in [20] and in experiment [16] was inactive.
Take `O=C1C=CC(=O)C=C1`: the Potency entry in [2], in experiment [3], in experiment [9], in experiment [13], in experiment [14] and in experiment [15] was “inactive” each time. In addition, the Potency in experiment [5] was 50.1 µM (active); in experiment [7], 39.8 µM (active); in experiment [8], 39.8 µM (active); in experiment [12], 31.6 µM (active). Further, the result in experiment [18], in experiment [20] and in experiment [16] was inactive. Besides, the activity change, negative = inhibition in experiment [17] (at 57.5 µM (top of the series)) was 0.0539% (inactive). Further, the figures for the max response in experiment [17] (setting [21]) and in [17] (setting [22]) were -25.7% and -24.4%, respectively.
In the case of `CCCN(CCC)CCc1ccc(O)c(O)c1`, the compound was classed as inactive in experiment [18], in experiment [19], in [20] and in experiment [16]. The activity change, negative = inhibition in experiment [17] (at 57.5 µM (top of the series)) is -0.321% (inactive). In addition, the max response was -7.51% in [17] (setting [21]) and -5.97% in experiment [17] (setting [22]).
Regarding `NC(N)=NOCC[C@H](N)C(=O)O`, the compound was called inactive in experiment [18], in [19], in [20] and in experiment [16]. Also, the activity change, negative = inhibition in experiment [17] (at 25.7 µM (top of the series)) was -2.42% (inactive); in [17] (at 57.5 µM (top of the series)), -0.661% (inactive) and -1.31% (inactive). Besides, the max response in experiment [17] (setting [21]) was -2.62% and 0.126% and 38.5%; in [17] (setting [22]), -6.68% and -0.879% and 37%.
Turning to `Nc1ccc(CCN2CCN(c3cccc(C(F)(F)F)c3)CC2)cc1`, the outcome in [18], in experiment [19], in experiment [20] and in [16] was inactive. Also, the activity change, negative = inhibition in experiment [17] (at 57.5 µM (top of the series)) was 2.29% (inactive). The max response in experiment [17] (setting [21]) was -6.99%; in [17] (setting [22]), -6.09%.
`NCCc1ccc(S(=O)(=O)F)cc1`: the call in [18], in experiment [19], in experiment [20] and in experiment [16] was inactive.
Take `N[C@@H](Cn1oc(=O)[nH]c1=O)C(=O)O`: the outcome in experiment [18], in experiment [20] and in [16] was inactive. Further, in [17] (at 57.5 µM (top of the series)), the activity change, negative = inhibition is 3.82% (inactive). The max response came to 22.6% in [17] (setting [21]) and 26.9% in [17] (setting [22]).
Turning to `CCCN(CCC)CCc1c[nH]c2ccc(C(N)=O)cc12`, the compound was called inactive in experiment [18], in [19], in experiment [20] and in experiment [16]. In addition, in [17] (at 57.5 µM (top of the series)), the activity change, negative = inhibition was 1.01% (inactive). The max response in [17] (setting [21]) is -28.4%; in experiment [17] (setting [22]) it was -33.9%.
